Drawing on publication PMC7862700, “An all-to-all approach to the identification of sequence-specific readers for epigenetic DNA modifications on cytosine”, this text covers binding signal for one sequence.

Holding throughout (assay): DAPPL (digital affinity profiling via proximity ligation, sequencing); 10 mM Tris-HCl pH 7.5, 50 mM NaCl, 1 mM DTT, 4% glycerol, room temperature, 30 min; GST-TFs on glutathione beads, 16-mer random dsDNA library, 0.1% formaldehyde crosslink after washing; high values mean tight binding
Holding throughout (settings): protein: recombinant; tags: N-terminal GST; dsDNA, one strand shown

One experiment has as its target T1, FLI1 (Homo sapiens, UniProt Q01543 1-452).
T1 sequence: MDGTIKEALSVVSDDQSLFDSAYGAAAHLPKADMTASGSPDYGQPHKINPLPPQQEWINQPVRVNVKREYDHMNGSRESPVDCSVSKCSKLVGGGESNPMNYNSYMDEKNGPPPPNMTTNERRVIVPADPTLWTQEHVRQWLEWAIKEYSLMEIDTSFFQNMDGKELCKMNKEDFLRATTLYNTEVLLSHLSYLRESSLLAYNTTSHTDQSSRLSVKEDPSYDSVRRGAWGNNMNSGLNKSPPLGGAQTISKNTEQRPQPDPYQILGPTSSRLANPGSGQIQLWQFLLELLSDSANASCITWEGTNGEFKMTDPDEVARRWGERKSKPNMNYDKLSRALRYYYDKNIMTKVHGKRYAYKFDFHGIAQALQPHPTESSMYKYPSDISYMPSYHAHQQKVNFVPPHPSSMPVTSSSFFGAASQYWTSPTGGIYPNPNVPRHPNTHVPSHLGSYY
The method, boiled down: (§1)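 Pools were built from human transcription factors expressed in yeast as GST fusions, captured on glutathione beads and DNA-barcoded, along with a tag-only sample. Incubation with 200 nmole of a 16-mer random double-stranded DNA library lasted 30 min at room temperature in Tris/NaCl/DTT/glycerol buffer, and was followed by washing, 0.1% formaldehyde crosslinking, proximity ligation, PCR amplification and Illumina NextSeq500 sequencing. Binding signal is the quotient of each hexamer's read frequency for a factor and its frequency for the tag-only sample.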

The target of the next experiment is T2, ELK1 (Homo sapiens, UniProt P19419 1-428).
T2 sequence: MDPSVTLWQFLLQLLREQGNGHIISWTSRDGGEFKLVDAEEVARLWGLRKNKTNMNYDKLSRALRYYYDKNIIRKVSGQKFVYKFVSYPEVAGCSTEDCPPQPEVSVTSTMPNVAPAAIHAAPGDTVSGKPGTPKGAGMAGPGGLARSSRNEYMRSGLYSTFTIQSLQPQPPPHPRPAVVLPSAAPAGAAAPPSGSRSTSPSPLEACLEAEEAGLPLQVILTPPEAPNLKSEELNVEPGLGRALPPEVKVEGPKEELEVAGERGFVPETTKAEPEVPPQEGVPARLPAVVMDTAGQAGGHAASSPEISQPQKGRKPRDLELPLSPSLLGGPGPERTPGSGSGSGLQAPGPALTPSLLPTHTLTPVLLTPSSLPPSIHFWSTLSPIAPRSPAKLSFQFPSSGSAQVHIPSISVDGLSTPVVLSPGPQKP
In short, it runs like this:
as §1

The target of a further experiment is T3, GABPA (Homo sapiens, UniProt Q06546 1-454).
T3 sequence: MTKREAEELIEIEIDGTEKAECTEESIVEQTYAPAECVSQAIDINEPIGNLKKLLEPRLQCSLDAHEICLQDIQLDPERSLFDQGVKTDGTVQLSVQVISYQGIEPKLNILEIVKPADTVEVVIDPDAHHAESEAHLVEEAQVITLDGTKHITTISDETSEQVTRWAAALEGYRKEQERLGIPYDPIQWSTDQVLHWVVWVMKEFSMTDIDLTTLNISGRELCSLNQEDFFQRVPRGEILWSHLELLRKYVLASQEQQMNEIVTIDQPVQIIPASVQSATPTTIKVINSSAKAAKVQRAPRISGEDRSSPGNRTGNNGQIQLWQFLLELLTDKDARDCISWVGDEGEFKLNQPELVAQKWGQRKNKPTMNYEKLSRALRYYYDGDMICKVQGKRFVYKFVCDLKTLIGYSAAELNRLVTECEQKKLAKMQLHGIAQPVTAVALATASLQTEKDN
In short, it runs like this: as §1

A further experiment has as its target T4, ERG (Homo sapiens, UniProt P11308 1-479).
T4 sequence: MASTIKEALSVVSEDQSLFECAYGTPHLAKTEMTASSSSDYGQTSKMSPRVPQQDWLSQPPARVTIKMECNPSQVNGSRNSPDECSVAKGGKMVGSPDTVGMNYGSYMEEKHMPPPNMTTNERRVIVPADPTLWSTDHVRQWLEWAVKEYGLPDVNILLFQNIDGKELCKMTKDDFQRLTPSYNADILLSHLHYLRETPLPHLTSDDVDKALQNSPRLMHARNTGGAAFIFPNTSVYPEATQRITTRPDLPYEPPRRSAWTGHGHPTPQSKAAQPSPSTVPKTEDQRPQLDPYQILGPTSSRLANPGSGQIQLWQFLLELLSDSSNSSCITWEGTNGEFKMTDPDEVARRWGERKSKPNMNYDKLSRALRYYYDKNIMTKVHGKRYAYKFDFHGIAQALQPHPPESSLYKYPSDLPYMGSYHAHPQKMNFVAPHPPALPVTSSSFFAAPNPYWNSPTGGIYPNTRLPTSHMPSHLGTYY
The method, boiled down:
as §1

The target of another experiment is ELF1 (Homo sapiens, UniProt P32519 1-619). In short, it runs like this:
as §1

A further experiment concerns the target T5, EHF (Homo sapiens, UniProt Q9NZC4 1-300).
T5 sequence: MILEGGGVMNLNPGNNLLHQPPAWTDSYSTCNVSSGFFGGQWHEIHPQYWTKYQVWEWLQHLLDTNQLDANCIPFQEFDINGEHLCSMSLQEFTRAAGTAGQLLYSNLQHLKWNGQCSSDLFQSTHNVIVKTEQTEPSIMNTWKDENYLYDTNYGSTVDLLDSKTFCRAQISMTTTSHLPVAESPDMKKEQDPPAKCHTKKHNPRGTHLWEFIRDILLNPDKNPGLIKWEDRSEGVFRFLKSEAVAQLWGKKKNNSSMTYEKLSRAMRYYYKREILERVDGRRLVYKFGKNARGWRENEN
In short, it runs like this:
as §1

A further experiment concerns the target SPI1 (Homo sapiens, UniProt P17947 1-270). The method, boiled down: as §1
The next experiment deals with SPIB (Homo sapiens, UniProt Q01892 1-262). The method, boiled down:
as §1

For the next experiment, the target named is T6, ELK3 (Homo sapiens, UniProt P41970 1-407).
T6 sequence: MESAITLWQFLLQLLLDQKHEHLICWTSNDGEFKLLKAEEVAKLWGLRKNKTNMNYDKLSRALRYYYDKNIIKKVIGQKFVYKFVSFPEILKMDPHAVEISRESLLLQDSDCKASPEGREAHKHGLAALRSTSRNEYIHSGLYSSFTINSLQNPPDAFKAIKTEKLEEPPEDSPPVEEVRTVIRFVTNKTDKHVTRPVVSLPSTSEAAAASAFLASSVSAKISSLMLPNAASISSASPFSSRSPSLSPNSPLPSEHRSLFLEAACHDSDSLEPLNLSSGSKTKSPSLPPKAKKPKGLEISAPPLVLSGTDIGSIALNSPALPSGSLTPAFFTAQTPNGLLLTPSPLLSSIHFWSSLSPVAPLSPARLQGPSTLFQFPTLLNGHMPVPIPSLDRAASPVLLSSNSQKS
In short, it runs like this:
as §1

For a further experiment, the target named is T7, FEV (Homo sapiens, UniProt Q99581 1-238).
T7 sequence: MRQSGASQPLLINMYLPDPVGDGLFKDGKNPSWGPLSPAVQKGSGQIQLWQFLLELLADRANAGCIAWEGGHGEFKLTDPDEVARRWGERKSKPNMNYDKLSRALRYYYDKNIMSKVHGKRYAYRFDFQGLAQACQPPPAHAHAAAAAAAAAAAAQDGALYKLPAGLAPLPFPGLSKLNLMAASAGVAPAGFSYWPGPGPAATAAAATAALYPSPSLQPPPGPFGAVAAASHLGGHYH
In short, it runs like this:
as §1

For the next experiment, the target named is ETV5 (Homo sapiens, UniProt P41161 1-510). The method, boiled down:
as §1

Another experiment deals with ELF4 (Homo sapiens, UniProt Q99607 1-663). The method, boiled down: as §1
The target of another experiment is ETV1 (Homo sapiens, UniProt P50549 1-477). The method, boiled down:
as §1

In the next experiment the target is T8, ERF (Homo sapiens, UniProt P50548 1-548).
T8 sequence: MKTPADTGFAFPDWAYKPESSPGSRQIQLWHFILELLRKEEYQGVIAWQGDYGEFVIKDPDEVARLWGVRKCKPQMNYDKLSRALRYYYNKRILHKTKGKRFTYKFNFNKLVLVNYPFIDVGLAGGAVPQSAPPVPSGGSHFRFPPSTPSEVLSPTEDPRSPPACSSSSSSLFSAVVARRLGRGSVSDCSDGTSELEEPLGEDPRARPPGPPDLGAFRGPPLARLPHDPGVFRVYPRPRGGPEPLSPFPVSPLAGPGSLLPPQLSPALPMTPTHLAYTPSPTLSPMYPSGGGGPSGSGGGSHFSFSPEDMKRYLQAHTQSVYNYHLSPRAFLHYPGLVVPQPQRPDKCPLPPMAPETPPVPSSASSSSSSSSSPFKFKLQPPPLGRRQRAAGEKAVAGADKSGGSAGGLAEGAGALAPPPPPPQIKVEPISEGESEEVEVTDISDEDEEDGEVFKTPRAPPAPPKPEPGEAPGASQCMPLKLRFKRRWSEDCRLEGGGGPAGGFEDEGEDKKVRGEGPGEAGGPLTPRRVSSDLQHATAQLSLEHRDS
The method, boiled down: as §1

The target in the next experiment is T9, ETV3L (Homo sapiens, UniProt Q6ZN32 1-361).
T9 sequence: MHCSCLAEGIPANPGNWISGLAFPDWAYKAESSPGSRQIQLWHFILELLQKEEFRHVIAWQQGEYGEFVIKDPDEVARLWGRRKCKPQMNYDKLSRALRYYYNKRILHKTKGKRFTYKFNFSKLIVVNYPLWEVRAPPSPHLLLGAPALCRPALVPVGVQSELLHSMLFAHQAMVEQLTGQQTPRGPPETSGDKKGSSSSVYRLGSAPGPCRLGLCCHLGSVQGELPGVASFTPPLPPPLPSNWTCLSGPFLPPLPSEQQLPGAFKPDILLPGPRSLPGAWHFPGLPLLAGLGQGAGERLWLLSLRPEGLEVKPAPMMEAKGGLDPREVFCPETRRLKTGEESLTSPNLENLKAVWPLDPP
In short, it runs like this: as §1

In a further experiment the target is T10, ETS2 (Homo sapiens, UniProt P15036 1-469).
T10 sequence: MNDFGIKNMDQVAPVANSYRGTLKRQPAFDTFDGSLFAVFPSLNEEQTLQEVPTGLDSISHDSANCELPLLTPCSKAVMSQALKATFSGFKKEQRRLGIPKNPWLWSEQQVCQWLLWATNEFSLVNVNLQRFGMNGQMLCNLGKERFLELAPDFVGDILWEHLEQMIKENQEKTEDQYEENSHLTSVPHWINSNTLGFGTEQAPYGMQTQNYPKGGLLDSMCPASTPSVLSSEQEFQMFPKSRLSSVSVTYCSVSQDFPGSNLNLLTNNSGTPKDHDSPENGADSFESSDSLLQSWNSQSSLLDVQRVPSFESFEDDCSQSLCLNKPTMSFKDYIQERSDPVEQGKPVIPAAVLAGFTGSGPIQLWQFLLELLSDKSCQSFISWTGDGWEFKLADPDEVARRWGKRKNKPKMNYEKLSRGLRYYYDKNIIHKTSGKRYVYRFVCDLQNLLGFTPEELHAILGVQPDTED
The method, boiled down: as §1

For another experiment, the target named is T11, ELF5 (Homo sapiens, UniProt Q9UKW6-2 1-255).
T11 sequence: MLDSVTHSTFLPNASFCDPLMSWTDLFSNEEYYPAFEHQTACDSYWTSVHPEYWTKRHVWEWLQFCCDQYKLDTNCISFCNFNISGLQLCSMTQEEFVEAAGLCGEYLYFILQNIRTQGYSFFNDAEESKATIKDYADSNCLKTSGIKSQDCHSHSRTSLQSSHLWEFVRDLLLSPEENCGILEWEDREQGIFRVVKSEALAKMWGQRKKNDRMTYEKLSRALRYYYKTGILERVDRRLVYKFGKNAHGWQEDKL
In short, it runs like this:
as §1

The target in the next experiment is T12, ETV3 (Homo sapiens, UniProt P41162-2 1-143).
T12 sequence: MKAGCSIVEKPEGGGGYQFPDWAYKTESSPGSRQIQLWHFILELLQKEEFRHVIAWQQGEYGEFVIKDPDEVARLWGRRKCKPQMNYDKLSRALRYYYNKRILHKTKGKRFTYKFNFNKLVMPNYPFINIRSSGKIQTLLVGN
In short, it runs like this: as §1

The target of another experiment is ETV6 (Homo sapiens, UniProt P41212 1-452). In short, it runs like this: as §1
Sequence of ETV6 (P41212 whole entry): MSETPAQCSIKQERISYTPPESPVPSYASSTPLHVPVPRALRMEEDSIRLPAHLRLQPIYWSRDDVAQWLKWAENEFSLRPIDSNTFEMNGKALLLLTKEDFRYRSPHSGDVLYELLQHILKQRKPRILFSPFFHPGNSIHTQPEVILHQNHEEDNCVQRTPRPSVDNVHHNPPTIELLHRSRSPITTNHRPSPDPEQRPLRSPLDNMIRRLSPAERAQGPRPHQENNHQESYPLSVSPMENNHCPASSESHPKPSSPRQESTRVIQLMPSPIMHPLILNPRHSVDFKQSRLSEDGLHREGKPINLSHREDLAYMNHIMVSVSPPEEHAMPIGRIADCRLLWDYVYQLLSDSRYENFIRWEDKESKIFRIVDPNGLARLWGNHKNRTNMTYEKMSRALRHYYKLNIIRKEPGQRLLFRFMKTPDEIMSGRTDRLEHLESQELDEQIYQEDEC

Sequence of ELF4 (Q99607 whole entry): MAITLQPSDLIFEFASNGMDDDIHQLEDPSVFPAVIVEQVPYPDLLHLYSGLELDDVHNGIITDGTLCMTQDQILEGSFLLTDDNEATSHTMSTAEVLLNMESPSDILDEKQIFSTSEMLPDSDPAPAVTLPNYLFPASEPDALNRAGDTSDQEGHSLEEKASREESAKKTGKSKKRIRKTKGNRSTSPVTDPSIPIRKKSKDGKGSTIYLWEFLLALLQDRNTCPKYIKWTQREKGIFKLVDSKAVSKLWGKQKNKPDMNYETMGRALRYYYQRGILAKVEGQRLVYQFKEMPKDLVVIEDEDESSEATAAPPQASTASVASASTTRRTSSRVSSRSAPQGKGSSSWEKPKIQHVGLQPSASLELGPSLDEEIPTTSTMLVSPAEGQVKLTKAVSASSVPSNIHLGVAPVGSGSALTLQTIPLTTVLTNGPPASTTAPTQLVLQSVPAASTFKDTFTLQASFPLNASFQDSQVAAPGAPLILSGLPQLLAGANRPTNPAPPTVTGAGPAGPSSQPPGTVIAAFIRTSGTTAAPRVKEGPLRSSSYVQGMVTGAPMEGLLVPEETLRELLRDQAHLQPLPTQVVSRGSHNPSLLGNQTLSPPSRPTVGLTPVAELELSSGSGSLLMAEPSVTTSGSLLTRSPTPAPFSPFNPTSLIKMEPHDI
Sequence of SPIB (Q01892 whole entry): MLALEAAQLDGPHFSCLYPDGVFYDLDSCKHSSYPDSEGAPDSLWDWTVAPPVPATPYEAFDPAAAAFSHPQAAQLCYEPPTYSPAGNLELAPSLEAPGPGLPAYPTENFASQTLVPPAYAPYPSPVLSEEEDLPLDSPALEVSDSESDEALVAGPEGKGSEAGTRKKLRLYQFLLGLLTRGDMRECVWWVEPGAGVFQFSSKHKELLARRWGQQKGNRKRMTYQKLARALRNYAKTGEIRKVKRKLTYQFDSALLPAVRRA
Sequence of ETV5 (P41161 whole entry): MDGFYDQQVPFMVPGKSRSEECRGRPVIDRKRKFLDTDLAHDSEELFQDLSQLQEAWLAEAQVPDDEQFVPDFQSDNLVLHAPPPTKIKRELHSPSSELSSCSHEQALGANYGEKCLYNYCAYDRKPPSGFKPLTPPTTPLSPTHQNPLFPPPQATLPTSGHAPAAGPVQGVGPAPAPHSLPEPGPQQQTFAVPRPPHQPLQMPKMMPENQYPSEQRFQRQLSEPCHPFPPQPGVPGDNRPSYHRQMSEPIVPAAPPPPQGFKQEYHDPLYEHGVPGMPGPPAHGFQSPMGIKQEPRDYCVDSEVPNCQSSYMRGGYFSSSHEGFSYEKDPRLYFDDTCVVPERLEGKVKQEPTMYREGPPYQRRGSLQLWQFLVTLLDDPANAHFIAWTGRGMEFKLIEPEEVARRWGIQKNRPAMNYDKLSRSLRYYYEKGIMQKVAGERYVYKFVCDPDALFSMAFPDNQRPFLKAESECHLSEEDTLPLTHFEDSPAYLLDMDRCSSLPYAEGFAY
Sequence of ETV1 (P50549 whole entry): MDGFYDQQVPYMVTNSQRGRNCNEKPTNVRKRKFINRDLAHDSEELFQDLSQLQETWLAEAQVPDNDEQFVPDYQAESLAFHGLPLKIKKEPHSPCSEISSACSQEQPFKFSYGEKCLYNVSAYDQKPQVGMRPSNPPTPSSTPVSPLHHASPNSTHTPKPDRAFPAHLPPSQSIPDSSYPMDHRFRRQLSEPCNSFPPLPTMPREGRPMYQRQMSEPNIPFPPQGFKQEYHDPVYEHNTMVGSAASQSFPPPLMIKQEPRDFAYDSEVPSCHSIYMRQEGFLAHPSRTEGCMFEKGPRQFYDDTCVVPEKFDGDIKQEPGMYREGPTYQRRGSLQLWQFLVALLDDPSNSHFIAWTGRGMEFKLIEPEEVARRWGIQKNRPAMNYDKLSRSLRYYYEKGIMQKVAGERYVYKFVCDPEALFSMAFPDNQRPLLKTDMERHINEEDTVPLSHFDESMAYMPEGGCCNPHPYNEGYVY
Sequence of ELF1 (P32519 whole entry): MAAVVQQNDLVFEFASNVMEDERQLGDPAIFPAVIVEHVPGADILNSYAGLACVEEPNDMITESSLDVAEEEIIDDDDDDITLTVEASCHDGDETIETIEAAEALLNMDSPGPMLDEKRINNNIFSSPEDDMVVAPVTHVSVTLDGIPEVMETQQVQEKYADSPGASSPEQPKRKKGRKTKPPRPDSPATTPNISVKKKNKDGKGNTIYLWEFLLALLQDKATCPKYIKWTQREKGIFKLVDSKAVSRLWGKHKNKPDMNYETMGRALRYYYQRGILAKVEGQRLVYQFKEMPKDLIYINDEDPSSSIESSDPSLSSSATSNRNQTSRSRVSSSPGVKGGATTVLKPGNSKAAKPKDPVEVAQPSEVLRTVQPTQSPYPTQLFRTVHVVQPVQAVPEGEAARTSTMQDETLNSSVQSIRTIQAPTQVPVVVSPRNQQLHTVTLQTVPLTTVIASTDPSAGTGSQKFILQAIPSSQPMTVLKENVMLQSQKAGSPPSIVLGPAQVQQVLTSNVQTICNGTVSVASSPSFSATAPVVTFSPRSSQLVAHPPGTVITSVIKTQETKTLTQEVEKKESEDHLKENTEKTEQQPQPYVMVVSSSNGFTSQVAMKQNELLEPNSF

As to CCCCCC, the binding signal with FLI1 is 1.03 fold enrichment (6-mer frequency, TF over GST control); with ELK1, 1.04 fold enrichment (6-mer frequency, TF over GST control); with GABPA it was 1.08 fold enrichment (6-mer frequency, TF over GST control); with ERG, 1.07 fold enrichment (6-mer frequency, TF over GST control); with ELF1 it was 1.08 fold enrichment (6-mer frequency, TF over GST control); in the experiment with EHF, 1.06 fold enrichment (6-mer frequency, TF over GST control). Moreover, the binding signal in the experiment with SPI1 is 1.07 fold enrichment (6-mer frequency, TF over GST control); with SPIB it was 1.1 fold enrichment (6-mer frequency, TF over GST control); in the experiment with ELK3 it was 1.12 fold enrichment (6-mer frequency, TF over GST control); in the experiment with FEV, 1.03 fold enrichment (6-mer frequency, TF over GST control); in the experiment with ETV5, 1.09 fold enrichment (6-mer frequency, TF over GST control); with ELF4, 1.16 fold enrichment (6-mer frequency, TF over GST control). The binding signal with ETV1 is 1.11 fold enrichment (6-mer frequency, TF over GST control); with ERF it was 1.05 fold enrichment (6-mer frequency, TF over GST control); with ETV3L it was 1.07 fold enrichment (6-mer frequency, TF over GST control); with ETS2, 1.1 fold enrichment (6-mer frequency, TF over GST control); with ELF5, 1.09 fold enrichment (6-mer frequency, TF over GST control); with ETV3 it was 1.14 fold enrichment (6-mer frequency, TF over GST control). Also, in the experiment with ETV6, the binding signal is 1.06 fold enrichment (6-mer frequency, TF over GST control).
